From the supplement of paper PMC10981050
Where “and” joins values, the source holds several entries; their conditions need not be identical. Equal entries are not always repeated. Structures can show the parent of a compound that is named as a salt.

Assays:
Assay in all cases: cell viability relative to vehicle control; higher = less cytotoxic
Settings in all cases: 10 µM
K562 = test system: K562
Outline: (§1)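 Screening covered the Selleck bioactive, kinase and epigenetic probe libraries, less identity-inconsistent compounds, on CRISPR-edited mutant clones and isogenic wild-type clones of four leukaemia lines. Cells, at 2000 per well in 50 µL medium, received a single 10 µM acoustically dispensed dose. After 48 h the supernatant was removed and CellTiter-Glo luminescence was read. Viability was analysed in Genedata Screener as percent of the on-plate vehicle control.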

MARIMO = test system: MARIMO
Outline: as §1

MOLM14 = test system: MOLM14
Outline: as §1

OCI-AML2 = test system: OCI-AML2
Outline: as §1

Structure (SMILES)	cell viability (K562; SRSF2 genotype: SRSF2 P95H/wt)	cell viability (K562; SRSF2 genotype: SRSF2 wt/wt)	cell viability (MARIMO; SRSF2 genotype: SRSF2 P95H/wt)	cell viability (MARIMO; SRSF2 genotype: SRSF2 wt/wt)	cell viability (MOLM14; SRSF2 genotype: SRSF2 P95H/wt)	cell viability (MOLM14; SRSF2 genotype: SRSF2 wt/wt)	cell viability (OCI-AML2; SRSF2 genotype: P95H/wt)	cell viability (OCI-AML2; SRSF2 genotype: wt/wt)
COc1ccc([C@@H]2CC(=O)c3c(O)cc(O[C@@H]4O[C@H](CO[C@@H]5O[C@@H](C)[C@H](O)[C@@H](O)[C@H]5O)[C@@H](O)[C@H](O)[C@H]4O)cc3O2)cc1O [Hesperidin]	105% and 115%	111%	107%	109%	109%	113%	112%	97.2%
CC1(C)CCC(CN2CCN(c3ccc(C(=O)NS(=O)(=O)c4ccc(NCC5CCOCC5)c([N+](=O)[O-])c4)c(Oc4cnc5[nH]ccc5c4)c3)CC2)=C(c2ccc(Cl)cc2)C1 [Venetoclax (ABT-199, GDC-0199)]	79% and 81.2%	76%	0.58%	6.31%	1.63%	7.23%	1.25%	10.2%
C=C[C@]1(C)C[C@@H](OC(=O)CSCCN(CC)CC)[C@]2(C)[C@H](C)CC[C@]3(CCC(=O)[C@H]32)[C@@H](C)[C@@H]1O [Tiamulin]	83.5% and 81.7%	90.1%	75.6%	92.8%	84%	87.9%	86.1%	79.5%
Cc1ccc2oc(=O)ccc2c1 [6-Methylcoumarin]	99.5% and 87.8%	91.3%	97.3%	98.6%	95%	101%	91.1%	107%
CCOc1cn(-c2ccc(F)cc2C)nc1C(=O)Nc1ccc(Oc2ccnc3cc(OC)c(OC)cc23)c(F)c1	23.1% and 45.6%	25.2%	89.3%	90.4%	24.9%	19.6%	48.1%	52.9%
Cc1nc(C)c(C)nc1C [Tetramethylpyrazine]	111% and 112%	118%	107%	111%	108%	107%	112%	116%
COC(=O)C1=C(C)NC(C)=C(C(=O)OCCN2CCN(C(c3ccccc3)c3ccccc3)CC2)C1c1cccc([N+](=O)[O-])c1 (configuration not stated) [Manidipine dihydrochloride (CV-4093)]	60.3% and 62.1%	53.6%	67.1%	68.6%	55.2%	57.7%	42.5%	46.8%
OC[C@H]1O[C@H](O[C@H]2[C@H](O)[C@@H](O)C(O)O[C@@H]2CO)[C@H](O)[C@@H](O)[C@@H]1O (mixture of isomers) [Maltose]	96.1% and 91.6%	99.6%	102%	102%	98.9%	98.9%	96.6%	104%
CCCS(=O)(=O)Nc1ccc(F)c(C(=O)c2c[nH]c3ncc(-c4ccc(Cl)cc4)cc23)c1F [Vemurafenib (PLX4032, RG7204)]	92.8% and 102%	94.8%	92.6%	106%	102%	108%	111%	105%
Cc1ccc(Nc2cc(N[C@@H]3CCCC[C@@H]3N)nnc2C(N)=O)nc1C	80.8% and 84.1%	80.7%	76.2%	79%	18.6%	18%	15.1%	25.2%
O=C(c1ccc(/C=C/c2n[nH]c3ccccc23)cc1)N1CCNCC1	42.2% and 62.9%	27.7%	38.9%	36.2%	2.78%	7.69%	7.33%	14.9%
Cc1cnc(NC(=O)Nc2cc(Br)c(C)cc2OC[C@@H]2CNCCO2)cn1	8.35% and 7.58%	8.76%	20.6%	8.01%	10.8%	6.96%	12.8%	12.1%
O=C(NC1(c2ccccc2)CC1)c1c(CN2CCC(N3CCCCC3)CC2)c(-c2cccc(C(F)(F)F)c2)nc2cc(Br)ccc12	8.23% and 19.8%	11.8%	66.8%	58.4%	64.9%	71.4%	1.08%	24.1%
COc1ccc(-c2cc(=O)c3c(O)cc(OC4OC(CO)C(O)C(O)C4OC4OC(C)C(O)C(O)C4O)cc3o2)cc1O (configuration not stated) [Neodiosmin]	93.3% and 85.3%	90.1%	94.6%	97%	97.6%	100%	89.8%	94.4%
NC(=O)c1cccc2cn(-c3ccc(C4CCCNC4)cc3)nc12 (configuration not stated) [MK-4827(Niraparib)]	102% and 104%	86.9%	40.9%	57.4%	25.2%	8.96%	45.3%	51.5%
C#CC[C@H](c1nc2cc(Cl)ccc2c(=O)n1Nc1ccccc1)N(CCCN)C(=O)c1cccc(Cl)c1F	0.47% and 0.44%	0.4%	0.46%	0.55%	0.39%	0.42%	0.41%	0.45%
C/C(O)=C(\C#N)C(=O)Nc1ccc(C(F)(F)F)cc1 [Teriflunomide]	93.8% and 104%	91.6%	94.3%	98.5%	88.2%	93.9%	79.9%	87.1%
Cc1ccc(NC(=O)c2ccc(CN3CCN(C)CC3)cc2)cc1Nc1nccc(-c2cccnc2)n1 [Imatinib Mesylate (STI571)]	11.9% and 25.7%	16.7%	103%	104%	80.7%	94%	82.3%	78%
COc1c(O)cc2c(c1O)C(=O)c1c(cc(C)c(O)c1OC)C2=O [Aurantio-obtusin]	87% and 81.9%	79.3%	84.5%	84.3%	84.5%	88.9%	97.9%	91.5%
Cc1nn(C)c(COc2ccc(N3CCN(S(=O)(=O)N(C)C)CC3)cc2)c1-c1cccc2c(CCCOc3cccc4ccccc34)c(C(=O)O)n(CCN3CCOCC3)c12	93.7% and 106%	99.8%	101%	107%	98.3%	101%	103%	103%

Structure (SMILES)	cell viability (K562; SRSF2 genotype: SRSF2 P95H/wt)	cell viability (K562; SRSF2 genotype: SRSF2 wt/wt)	cell viability (MARIMO; SRSF2 genotype: SRSF2 P95H/wt)	cell viability (MARIMO; SRSF2 genotype: SRSF2 wt/wt)	cell viability (MOLM14; SRSF2 genotype: SRSF2 P95H/wt)	cell viability (MOLM14; SRSF2 genotype: SRSF2 wt/wt)	cell viability (OCI-AML2; SRSF2 genotype: P95H/wt)	cell viability (OCI-AML2; SRSF2 genotype: wt/wt)
CC(C)=C[C@H]1C[C@](C)(O)[C@@H]2[C@H]3CC[C@@H]4[C@@]5(C)CC[C@H](O[C@@H]6OC[C@H](O)[C@H](O[C@@H]7O[C@H](CO)[C@@H](O)[C@H](O)[C@H]7O[C@@H]7OC[C@@H](O)[C@H](O)[C@H]7O)[C@H]6O[C@@H]6O[C@@H](C)[C@H](O)[C@@H](O)[C@H]6O)C(C)(C)[C@@H]5CC[C@@]4(C)[C@@]34CO[C@@]2(C4)O1 [Jujuboside B]	117% and 106%	102%	108%	113%	107%	106%	97.2%	108%
OC1OC[C@@H](O)[C@@H](O)[C@@H]1O (stereo partly drawn) [D(-)-Arabinose]	111% and 100%	118%	110%	109%	100%	111%	116%	117%
CCOC(=O)[C@@H](N)Cc1ccc(-c2cc(O[C@H](c3ccc(Cl)cc3-n3ccc(C)n3)C(F)(F)F)nc(N)n2)cc1 [LX1606 hippurate]	64.2% and 52.4%	57.2%	68.9%	72.7%	14.2%	44.5%	4.73%	12.2%
OB1OCc2cc(F)ccc21 [Tavaborole (AN-2690)]	88.2% and 85.6%	84.3%	85.4%	87.8%	82.8%	85.1%	87.8%	82.8%
Cc1ccc(CN(CC(O)COc2cccc3[nH]ccc23)C(C)(C)C)cc1 (configuration not stated)	71% and 71.5%	66.8%	67%	76.8%	68%	74%	83.4%	86.2%
CC(C)=CCC[C@](C)(O[C@@H]1O[C@H](CO)[C@@H](O)[C@H](O)[C@H]1O)[C@H]1CC[C@]2(C)[C@@H]1[C@H](O)C[C@@H]1[C@@]3(C)CC[C@H](O)C(C)(C)[C@@H]3CC[C@]12C [Ginsenoside CK]	82.7% and 78.2%	77%	92.6%	104%	77.2%	95%	65.3%	76.4%
CC(=O)Oc1c(C)c(C)c2c(c1C)CCC(C)(CCC[C@H](C)CCC[C@H](C)CCCC(C)C)O2 (some centres not stated) [Vitamin E Acetate]	105% and 103%	106%	102%	103%	103%	106%	105%	94.2%
Oc1ccc2c(c1)OC[C@H]1c3cc4c(cc3O[C@@H]21)OCO4 [Maackiain]	82.8% and 87.4%	79.4%	80%	83.8%	90.7%	85.4%	82.3%	84.6%
NCCCCCN [Cadaverine]	104% and 94%	99.5%	100%	101%	95.9%	101%	97.1%	97.7%
CNc1nc(-c2ccc3c(N)n[nH]c3c2)cc(N2C[C@@H](C(=O)NC3CCCCC3)CC[C@H]2C)n1	78.3% and 74.9%	73.5%	72.1%	72.8%	42.3%	39.5%	47.6%	40.7%
Cc1cccc(Nc2ccncc2S(=O)(=O)NC(=O)NC(C)C)c1 [Torsemide (Demadex)]	100% and 105%	102%	101%	103%	105%	101%	103%	104%
C[n+]1cc2c3c(ccc2c2ccc4cc5c(cc4c21)OCO5)OCO3 [Sanguinarine chloride]	0.68% and 0.46%	0.74%	0.3%	0.38%	0.25%	0.34%	0.31%	0.29%
CCOc1cc(N2CCC(O)CC2)ccc1Nc1ncc2c(n1)N(C)c1ccccc1C(=O)N2C	91% and 89.7%	88%	73%	59.6%	62.4%	55.3%	58.3%	67.9%
CC=C(C)C(=O)O [S3803 Angelic acid.cdx]	106% and 99.5%	103%	106%	108%	104%	100%	103%	108%
Cn1cc(/C=C2\C(=O)Nc3cccnc32)c2ccccc21	98% and 98.2%	96.4%	91.2%	94.3%	25.7%	22.9%	49.4%	56.2%
C=CC(=O)N1CCN(CCCn2c(=O)c(-c3c(Cl)c(OC)cc(OC)c3Cl)cc3cnc(NC)nc32)CC1	85.1% and 88.1%	86.8%	63.3%	72.7%	85.3%	88.1%	65.2%	69.4%
NC(=O)c1cccc(N)c1 [INO-1001 (3-Aminobenzamide)]	96.6% and 95.7%	94.7%	99.5%	97.8%	100%	96.6%	94.7%	98.8%
Nc1nc(F)nc2c1ncn2[C@@H]1O[C@H](COP(=O)(O)O)[C@@H](O)[C@@H]1O [Fludarabine Phosphate (Fludara)]	105% and 112%	98.7%	64.2%	84.9%	88.1%	101%	6.47%	10.8%
O=C1Nc2ccc(CN3C(=O)CSC3=O)cc2/C1=C/c1cc(CN2CCOCC2)c[nH]1	98.7% and 100%	103%	97.1%	100%	92%	100%	97.6%	91%
